Each structure is given as a SMILES string. Records with an inconclusive call do not appear. Active and inactive are the calls of the source. Rule for the calls: active = hit-call score of the fitted dose curve at least 0.9, where 1 is the maximum; inconclusive = response in the unintended direction; inactive = score below 0.9.

Estrogen receptor (Homo sapiens), sequence (P03372 whole entry, looked up): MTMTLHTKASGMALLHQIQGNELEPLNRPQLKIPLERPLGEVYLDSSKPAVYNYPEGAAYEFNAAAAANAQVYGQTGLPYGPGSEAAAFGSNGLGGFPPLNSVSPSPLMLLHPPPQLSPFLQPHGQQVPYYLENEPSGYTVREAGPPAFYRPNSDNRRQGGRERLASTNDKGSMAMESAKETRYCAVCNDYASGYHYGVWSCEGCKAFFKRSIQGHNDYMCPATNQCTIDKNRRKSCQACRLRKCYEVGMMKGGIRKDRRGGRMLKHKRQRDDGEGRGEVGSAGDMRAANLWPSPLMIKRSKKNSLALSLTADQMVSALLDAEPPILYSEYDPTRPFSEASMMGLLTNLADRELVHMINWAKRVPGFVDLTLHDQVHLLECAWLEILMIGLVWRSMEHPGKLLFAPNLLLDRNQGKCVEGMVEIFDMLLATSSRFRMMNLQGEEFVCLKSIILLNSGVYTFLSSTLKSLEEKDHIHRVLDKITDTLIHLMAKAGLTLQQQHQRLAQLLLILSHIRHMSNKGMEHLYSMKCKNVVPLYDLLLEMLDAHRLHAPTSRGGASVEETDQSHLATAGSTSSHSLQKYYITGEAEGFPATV

The target in this test is Estrogen receptor (Homo sapiens) (UniProt P03372). Kind of test: ERF_TW_NR_COA_hESR1: Eurofins (ERF) Nuclear Receptor (NR) Functional Coactivator Assay for human Estrogen Receptor alpha (ERa) Agonism. Here is the method:
ERF_TW_NR_COA_hESR1 is a biochemical, single-readout assay that uses extracted gene-proteins in a cell-free assay. Measurements were taken 0.16 hours after chemical dosing in a 96-well plate. See ERalpha Human Estrogen NHR Functional Agonist Coactivator Assay, Panlabs.ERF_TW_NR_COA_hESR1 is an assay component calculated from the ERF_TW_NR_COA_hESR1 assay. It is designed to measure FRET using a type of binding reporter as detected by fluorescence intensity of estriol with fluorimetry technology.Data from the assay component ERF_TW_NR_COA_hESR1 was analyzed at the assay endpoint, ERF_TW_NR_COA_hESR1, in the positive analysis fitting direction relative to DMSO as the negative control and baseline of activity. Using a type of binding reporter, gain-of-signal activity can be used to understand changes in binding as they relate to gene ESR1. To generalize the intended target to other relatable targets, this assay endpoint is annotated to the nuclear receptor intended target family, where the subfamily is steroid.
Test compound and/or vehicle is incubated with the 7 nM estrogen receptor alpha (ERalpha)-LBD and coactivator peptide for 10 minutes at RT. Determination of the amount of complex formed is read spectrofluorimetrically at 520 nm/490 nm. Test compound-induced increase fluorescence by 50 percent or more (>/=50%) relative to the 1 uM Estriol response indicates possible ERalpha receptor agonist activity.
Take `OCC(F)(F)OC(F)(F)C(F)(F)OC(F)(F)C(F)(F)OC(F)(F)F`: the compound was classed as inactive.

Regarding `NS(=O)(=O)C(F)(F)C(F)(F)C(F)(F)C(F)(F)C(F)(F)C(F)(F)C(F)(F)C(F)(F)F`, the call was inactive.

Turning to `OCC(F)(F)OC(F)(F)C(F)(F)OC(F)(F)C(F)(F)OC(F)(F)CO`, the AC50 is 3.43 µM (active).

The term AC50 denotes the concentration giving half of the maximal activity seen.

The values above are taken from PubChem BioAssay AID2284377 (EPA ToxCast).
